This note sets out measurements from paper PMC6451091, “NextPBM: a platform to study cell-specific transcription factor binding and cooperativity”.

Over roughly 3,700 sequences, “z-score” has its median near 4; the highest 2% begin near 8.4. Many of the other results were omitted from the sample, so the highest values are more common in it than they were.

For assay [1], the target named is PU.1 (IVT) (UniProt P17947 1-270). The assay is described as follows: protein-binding microarray (PBM); 20 mM HEPES pH 7.9, 100 mM NaCl, 1 mM DTT, 0.2 mg/mL BSA, 0.02% Triton X-100, 2% milk, 0.4 mg/mL salmon testes DNA; 1 h; temperature not stated; high values mean tight binding. Particulars: dsDNA, one strand shown. The method in brief:
(§1)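 PU.1, full-length and untagged, came from coupled human in vitro transcription/translation and was bound for 1 h to double-stranded DNA microarrays of 20-bp genomic sites and single-nucleotide variants in HEPES pH 7.9, 100 mM NaCl, 2% milk and salmon testes DNA. After antibody detection, the values were taken as z-scores of scanned fluorescence normalised by linear regression.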

The target is the same in assay [2]. Described as above. Particulars: dsDNA, one strand shown. The method in brief:
as §1
The source holds these as a separate data set.

For the sequence “GCCTAGCACGAAAAGAGGAAGTGTGAGACGTGCTAGGTCTTGATTCGCTTGACGCTGCTG”, the binding signal with PU.1 (IVT) [1] turned out to be 7.97 z-score.

“GCCTAGCACAAAAAAAGGAAGTGATAGCCGTGCTAGGTCTTGATTCGCTTGACGCTGCTG” came in with a binding signal with PU.1 (IVT) [2] of 6.5 z-score.

In the assay with PU.1 (IVT) [1], “GCCTAGCACAAAAAGAGGAAGTGATGAGTGTGCTAGGTCTTGATTCGCTTGACGCTGCTG” came in with a binding signal of 8.92 z-score.

Take “GCCTAGCACAAAAAGAGGAAGTCAGTTTGGTGCTAGGTCTTGATTCGCTTGACGCTGCTG”: in the assay with PU.1 (IVT) [1], the binding signal was 8.4 z-score.

In the case of “GCCTAGCACGAAAAGAGGAAGTGTGAGATGTGCTAGGTCTTGATTCGCTTGACGCTGCTG”, the binding signal with PU.1 (IVT) [1] stood at 8.2 z-score.

In the assay with PU.1 (IVT) [1], “GCCTAGCACGAAAAGAGGAAGTGAGATGTGTGCTAGGTCTTGATTCGCTTGACGCTGCTG” had a binding signal of 8.73 z-score.

In the assay with PU.1 (IVT) [1], “GCCTAGCACAAGAAGAGGAAGTGAGTGCTGTGCTAGGTCTTGATTCGCTTGACGCTGCTG” had a binding signal of 7.09 z-score.

Regarding “GCCTAGCACAAAAAGAGGAAGTGATGACCGTGCTAGGTCTTGATTCGCTTGACGCTGCTG”, the binding signal in the assay with PU.1 (IVT) [1] is 8.84 z-score.

The sequence “GCCTAGCACAAGATGAGGAAGTGAGTGTAGTGCTAGGTCTTGATTCGCTTGACGCTGCTG” came in with a binding signal in the assay with PU.1 (IVT) [2] of 6.13 z-score.

Take “GCCTAGCACAAAGAGAGGAAGTACAGTTTGTGCTAGGTCTTGATTCGCTTGACGCTGCTG”: the binding signal in the assay with PU.1 (IVT) [1] is 5.35 z-score.

Sequence “GCCTAGCACAAAAAGAGGAAGTCTGGTGTGTGCTAGGTCTTGATTCGCTTGACGCTGCTG” gave a binding signal with PU.1 (IVT) [1] of 8.02 z-score.

Regarding “GCCTAGCACAAAAAAAGGAAGTGGACCGTGTGCTAGGTCTTGATTCGCTTGACGCTGCTG”, the binding signal in the assay with PU.1 (IVT) [2] was determined as 6.55 z-score.

In the case of “GCCTAGCACTTAATGAGGAAGTGCTGTCAGTGCTAGGTCTTGATTCGCTTGACGCTGCTG”, the binding signal with PU.1 (IVT) [1] is 6.5 z-score.

As for “GCCTAGCACTAGATGAGGAAGTACTGTGCGTGCTAGGTCTTGATTCGCTTGACGCTGCTG”, the binding signal in the assay with PU.1 (IVT) [2] stood at 6.57 z-score.

“GCCTAGCACTTTAACAGGAAGTGAAACCAGTGCTAGGTCTTGATTCGCTTGACGCTGCTG” registered a binding signal with PU.1 (IVT) [2] of 4.61 z-score.

For “GCCTAGCACCAAAAAGGGAAGTGGGTTGAGTGCTAGGTCTTGATTCGCTTGACGCTGCTG”, the binding signal with PU.1 (IVT) [1] was 7.02 z-score.

“GCCTAGCACTGAAACAGGAAGTGAGACCAGTGCTAGGTCTTGATTCGCTTGACGCTGCTG” came in with a binding signal in the assay with PU.1 (IVT) [1] of 6.68 z-score.

For the sequence “GCCTAGCACGGAATAGGGAAGTGAAACTGGTGCTAGGTCTTGATTCGCTTGACGCTGCTG”, the binding signal in the assay with PU.1 (IVT) [2] was 6.68 z-score.

For “GCCTAGCACGAAAAGGGGAACTGAAACTAGTGCTAGGTCTTGATTCGCTTGACGCTGCTG”, the binding signal in the assay with PU.1 (IVT) [1] amounted to 6.15 z-score.

“GCCTAGCACAAAAGGAGGAAGTGATCCCTGTGCTAGGTCTTGATTCGCTTGACGCTGCTG”: the binding signal with PU.1 (IVT) [1] was 6.77 z-score.

“GCCTAGCACAAAGAAAGGAAGTGGCCTGTGTGCTAGGTCTTGATTCGCTTGACGCTGCTG” showed a binding signal in the assay with PU.1 (IVT) [1] of 2.71 z-score.

As for “GCCTAGCACAAAAGGAGGAAGTGAAAGTAGTGCTAGGTCTTGATTCGCTTGACGCTGCTG”, in the assay with PU.1 (IVT) [1], the binding signal came out at 6.69 z-score.

The sequence “GCCTAGCACAAAAAGAGGAAGTGGGGGAGGTGCTAGGTCTTGATTCGCTTGACGCTGCTG” gave a binding signal in the assay with PU.1 (IVT) [1] of 8.59 z-score.

Take “GCCTAGCACAAAAGGAGGAAGTGGGGGGAGTGCTAGGTCTTGATTCGCTTGACGCTGCTG”: in the assay with PU.1 (IVT) [2], the binding signal worked out at 6.01 z-score.

In turn, “GCCTAGCACAAAAAAAGGAAGTGAGAGCTGTGCTAGGTCTTGATTCGCTTGACGCTGCTG” had a binding signal in the assay with PU.1 (IVT) [2] of 6.29 z-score.

As for “GCCTAGCACAAAAAGAGGAAGGGGAAGAAGTGCTAGGTCTTGATTCGCTTGACGCTGCTG”, the binding signal with PU.1 (IVT) [2] was 6.26 z-score.

Turning to “GCCTAGCACAAAAAGAGGAAGTGCACAAGGTGCTAGGTCTTGATTCGCTTGACGCTGCTG”, the binding signal with PU.1 (IVT) [1] came out at 8.64 z-score.

In the assay with PU.1 (IVT) [2], “GCCTAGCACAAAAAGAGGAAGAGGAGGAGGTGCTAGGTCTTGATTCGCTTGACGCTGCTG” gave a binding signal of 5.1 z-score.

“GCCTAGCACAAAAAGAGGAAGTGCCCTGTGTGCTAGGTCTTGATTCGCTTGACGCTGCTG”: in the assay with PU.1 (IVT) [1], the binding signal came to 8.56 z-score.

“GCCTAGCACAAAAAAGAGAAGTGGGGGAAGTGCTAGGTCTTGATTCGCTTGACGCTGCTG” yielded a binding signal with PU.1 (IVT) [1] of 5.77 z-score.

In the assay with PU.1 (IVT) [1], “GCCTAGCACAAAAAGAGGAAGTGAGCTTAGTGCTAGGTCTTGATTCGCTTGACGCTGCTG” gave a binding signal of 8.51 z-score.

Consider “GCCTAGCACTGATAGAGGAAGTGCAACCAGTGCTAGGTCTTGATTCGCTTGACGCTGCTG”, for which, in the assay with PU.1 (IVT) [2], the binding signal amounted to 4.92 z-score.

As to “GCCTAGCACGATAGCAGGAAGTGAAACTAGTGCTAGGTCTTGATTCGCTTGACGCTGCTG”, the binding signal with PU.1 (IVT) [2] is 3.14 z-score.

In the assay with PU.1 (IVT) [2], “GCCTAGCACGCAGAGAGGAAGTGTGAATGGTGCTAGGTCTTGATTCGCTTGACGCTGCTG” yielded a binding signal of 3.72 z-score.

In the assay with PU.1 (IVT) [1], “GCCTAGCACTGAGAGGAGAAGTGAAACCCGTGCTAGGTCTTGATTCGCTTGACGCTGCTG” showed a binding signal of 1.26 z-score.

Sequence “GCCTAGCACATTTCTGGGAAGTGAAACTAGTGCTAGGTCTTGATTCGCTTGACGCTGCTG” registered a binding signal with PU.1 (IVT) [2] of 1.93 z-score.

Sequence “GCCTAGCACATAAAAGGGAAGTGGGGCATGTGCTAGGTCTTGATTCGCTTGACGCTGCTG” registered a binding signal with PU.1 (IVT) [2] of 5.38 z-score.

Sequence “GCCTAGCACAGAAAAAGGAAGTGAGCAAAGTGCTAGGTCTTGATTCGCTTGACGCTGCTG” had a binding signal with PU.1 (IVT) [2] of 5.53 z-score.

Turning to “GCCTAGCACTTAAAGAGGAAGAGCATCTTGTGCTAGGTCTTGATTCGCTTGACGCTGCTG”, in the assay with PU.1 (IVT) [2], the binding signal worked out at 3.21 z-score.

“GCCTAGCACTCAAAGAGGAAGTGACATTTGTGCTAGGTCTTGATTCGCTTGACGCTGCTG” came in with a binding signal with PU.1 (IVT) [1] of 7.03 z-score.
